Hit rate of the full screen: of about 38,000 compounds, about 1,200 (3.2%) showed an effect of 50% or more. The median lay at about -58%. This is one part of a sample in which strong results are shown more often than they occur.
System: Plasmodium falciparum
Assay: Calibr Malaria Delayed Death Assay SOP
Format: functional, organism-based
Set-up: scale not given: in the data most compounds retested in dose-response had high values
Conditions: concentration 4.99e-06 (unit not given; other assays of the set use mol/L)

Going from Cc1nc(C)c(CC(=O)N2C[C@H]3CC[C@@H]2CN(c2cnccn2)C3)s1 to CC(C)c1nc(CNC2CCCN(c3cccnn3)C2)no1 (stereo not drawn), the “Percent Effect” value rises from -79.94% to -23.44%.

First: CCc1nnnn1Cc1csc(N(C)C(C)=O)n1
Second: CCn1cc(NC(=O)NCC(C)N(C)C)cn1 (stereo not drawn)
The “Percent Effect” value of the first is higher: -54.02% for the first, -90.57% for the second.

Going from Cc1ccc(Cl)cc1NC(=O)Nc1c[nH]c(=O)[nH]c1=O to O=C(NCc1c[nH]c(=O)[nH]c1=O)C1CCOc2ccccc2C1 (stereo not drawn), the “Percent Effect” value rises from -189.6% to -114.6%.

Compared with Cc1ncsc1C(=O)NCCNc1ncccc1C#N, Cc1ccsc1CN(C)Cc1ncccc1C(=O)O is lower in “Percent Effect” value: -35.74% for the first, -86.93% for the second.

Going from CCOCC1c2c(ncn2C)CCN1C(=O)c1cnc(C)cn1.O=C(O)C(F)(F)F (stereo not drawn) to CCN1C[C@H]2C[C@H](C(=O)Nc3ccccc3)[C@@H](C1)O2.O=C(O)C(F)(F)F, the “Percent Effect” value falls from -51.51% to -59.56%.

First: Cc1ccc(S(=O)(=O)N(CC(N)=O)CC(C)C)cc1C
Second: CNS(=O)(=O)c1cccc(C(C)NCc2ccc(C)c(C)c2)c1 (stereo not drawn)
The “Percent Effect” value of the first is lower: -27.83% for the first, 61.29% for the second.

Compared with O=C(NCCCn1ccnc1)c1cccnc1OCC(F)(F)F, O=C(NCCn1ccnc1)c1ccn(-c2ccc(F)cc2)n1 is higher in “Percent Effect” value: -158.9% for the first, -157.5% for the second.

Going from CC(C)[C@@H]1CN(CCOc2ccc(Cl)cc2)C[C@H]1NS(C)(=O)=O to CC(C)[C@@H]1CN(CCCOc2ccc(F)cc2)C[C@H]1NS(C)(=O)=O, the “Percent Effect” value rises from 45.65% to 53.48%.

Compared with CCc1ccccc1OCCN1C[C@@H](NS(C)(=O)=O)[C@H](C(C)C)C1, CCOc1ccc(CNC(C)c2cccc(S(=O)(=O)NC)c2)cc1 (stereo not drawn) is higher in “Percent Effect” value: 45.03% for the first, 46.18% for the second.

First: CC(C)n1cc(N2CC(C(=O)N3CCN(C)CC3)CC2=O)cn1 (stereo not drawn)
Second: Cn1ccc2ccc(C(=O)N3CCN(C(=O)OC(C)(C)C)CC3)cc21
The “Percent Effect” value of the first is lower: -61.38% for the first, 4.042% for the second.

First: Cc1csc(N2CCN(C(=O)CCn3cccn3)CC2)n1
Second: Cc1cccc(NC(=O)N2CCn3cnc(COCC4CC4)c3C2)c1
The “Percent Effect” value of the first is higher: -135.1% for the first, -185.1% for the second.

Compared with CN(Cc1nc2ccccc2c(=O)[nH]1)C[C@@H]1CCCN2CCCC[C@H]12, CN(Cc1nc2ccsc2c(=O)[nH]1)C[C@@H]1CCCN2CCCC[C@H]12 is lower in “Percent Effect” value: -16.14% for the first, -24.21% for the second.

First: Cc1cc(C)cc(C(=O)N2CCCN(CC(N)=O)CC2)c1
Second: CC1CN(CC(=O)NC2CCCC2)CCN1c1ccc2nncn2n1 (stereo not drawn)
The “Percent Effect” value of the first is lower: -30.23% for the first, -5% for the second.

Going from O=C(CN(CC1CCC1)CC(F)(F)F)N1CCCC1 to N#Cc1cccc(CN2CC[C@@H]3CN(c4ncccn4)CCO[C@@H]3C2)c1.O=C(O)C(F)(F)F, the “Percent Effect” value rises from -123.3% to -75.88%.

First: CS(=O)(=O)NC(=O)c1nnn(-c2cccc(F)c2)c1C1CC1
Second: CNC(=O)CN(C(=O)c1ccc(SC)o1)c1cccc(F)c1
The “Percent Effect” value of the first is higher: -54.99% for the first, -133.7% for the second.

Going from CC(C)(C)c1nc(CNC2CCCN(c3cccnn3)C2)no1 (stereo not drawn) to Cc1nc(CNC2CCCN(c3cccnn3)C2)no1 (stereo not drawn), the “Percent Effect” value falls from 82.54% to -95.1%.

Going from CC1CN(CC2CCCCC2)CCN1c1ccc2nncn2n1 (stereo not drawn) to CC1CN(CC2CCCC2)CCN1c1ccc2nncn2n1 (stereo not drawn), the “Percent Effect” value rises from 13.91% to 68.96%.

Compared with COCCNC(=O)C[C@@H]1COC[C@H]2CN(C(=O)C3CCOCC3)C[C@@H]12, O=C(c1ccc[nH]1)N1CCOCC2(CCN(C3CCOCC3)C2)C1 (stereo not drawn) is higher in “Percent Effect” value: -84.55% for the first, -29.73% for the second.

Going from CN(C)C(C)(C)CNC(=O)C(C)(C)c1ccccc1F to CC(C)(CNC(=O)C(C)(C)c1ccccc1F)C(N)=O, the “Percent Effect” value falls from 51.42% to -90.26%.

Compared with CC(C)(C(=O)NCC(N)=O)c1ccccc1F, CC(C)(C)CNC(=O)c1ccc(C(=O)O)cc1 is lower in “Percent Effect” value: -66.81% for the first, -149.2% for the second.

First: Nc1nnc(SCc2cc(=O)n3c4c(sc3n2)CCCC4)s1
Second: CCc1cc(N2CCC(NCCc3nc(C)c(C)s3)CC2)nc(C)n1
The “Percent Effect” value of the first is lower: -2.534% for the first, 38.37% for the second.

Going from COc1nn(C)cc1-c1nnc(SCc2cccnc2)n1C to CCn1ccc(NS(=O)(=O)c2cccc(COC)c2)n1, the “Percent Effect” value falls from -46.9% to -78.42%.

First: Cc1ccsc1CN(CCCC(F)(F)F)Cc1ccccn1
Second: Cc1ccsc1CN(CCCN(C)C)Cc1ccccn1
The “Percent Effect” value of the first is lower: -90.49% for the first, 76.79% for the second.

Compared with CCn1nc(C)c(CN(CCOC)Cc2ccccn2)c1C, COCCC(=O)N(Cc1ccccn1)Cc1ccccc1C is lower in “Percent Effect” value: -17.72% for the first, -111.9% for the second.

Going from CNS(=O)(=O)c1cccc(C(C)NCc2cccc(O)c2)c1 (stereo not drawn) to CNS(=O)(=O)c1cccc(C(C)NCc2ccccc2)c1 (stereo not drawn), the “Percent Effect” value rises from 1.026% to 57.8%.

Going from CNS(=O)(=O)c1cccc(C(C)NCc2ccsc2)c1 (stereo not drawn) to CNS(=O)(=O)c1cccc(C(C)NCc2ccncc2)c1 (stereo not drawn), the “Percent Effect” value falls from 66.25% to -55.25%.

Compared with CC(NCc1ccc(C(C)(C)C)cc1)c1ccc(S(C)(=O)=O)cc1 (stereo not drawn), CNS(=O)(=O)c1cccc(C(C)NCc2ccc(F)c(F)c2)c1 (stereo not drawn) is higher in “Percent Effect” value: -13.51% for the first, 8.659% for the second.

First: CNS(=O)(=O)c1cccc(CNC(=O)CCc2ccsc2)c1
Second: COc1cc(C(=O)N(Cc2ccco2)C2CC2)cc(OC)c1OC
The “Percent Effect” value of the first is lower: -45.32% for the first, -36.86% for the second.

Going from Cc1oc(-c2nc(C#N)c(N(C)C)o2)cc1S(=O)(=O)N1CCCCCC1 to O=C(c1ccc(=O)[nH]c1)N1CCCC1c1nc2cc(F)ccc2[nH]1 (stereo not drawn), the “Percent Effect” value falls from -117.8% to -157.5%.

Going from COc1cc(C(=O)NC(C)c2cccs2)cc2c1OCCO2 (stereo not drawn) to CC(C)c1nccc(C2(c3ccccc3Cl)CCNCC2)n1, the “Percent Effect” value rises from 13.73% to 83.06%.

First: O=C(c1cscn1)N1CCCCC1c1nc2cc(F)ccc2[nH]1 (stereo not drawn)
Second: Clc1ccccc1C1(c2ccnc(-c3ccncc3)n2)CCNCC1
The “Percent Effect” value of the first is lower: -66.74% for the first, 82.92% for the second.

First: CCCc1nc(CN(CC)Cc2ccoc2)no1
Second: CCC1C(=O)NCCN1c1ccnc(C(C)(C)C)n1 (stereo not drawn)
The “Percent Effect” value of the first is lower: -101% for the first, -75.62% for the second.

Compared with CCCSCC(=O)N1CCCC(CO)(CCC)C1 (stereo not drawn), CC(C)(C)c1nccc(C2(c3ccccc3Cl)CCNCC2)n1 is higher in “Percent Effect” value: -200.5% for the first, 75.06% for the second.

First: Clc1ccccc1C1(c2ccnc(-c3ncccn3)n2)CCNCC1
Second: O=c1[nH]cccc1-c1nccc(C2(c3ccccc3Cl)CCNCC2)n1
The “Percent Effect” value of the first is lower: -58.98% for the first, -5.024% for the second.

— ChEMBL document CHEMBL3988442, “University of Dundee, Small-Polar-MMV Screening Library” (2021)
